Active and inactive are the calls of the source. The calls were made as follows: active = hit-call score of the fitted dose curve at least 0.9, where 1 is the maximum; inactive = score below 0.9.

The nature of the assay: ATG_TGFb_CIS: Attagene CIS-FACTORIAL HepG2 Assay for human Transforming Growth Factor (TGF) (AID 2282967). Conditions: HepG2 Attagene CIS TGFb reporter, mRNA transcription; actives raise or lower the signal. The protocol:
ATG_CIS is a cell-based, multiplexed-readout assay that uses HepG2, a human liver cell line, with measurements taken at 24 hours after chemical dosing in a 24-well plate.ATG_TGFb_CIS is one of 52 assay component(s) measured or calculated from the ATG_CIS assay. It is designed to make measurements of mRNA induction, a form of inducible reporter, as detected with fluorescence intensity signals by Reverse transcription polymerase chain reaction (RT-PCR) and Capillary electrophoresis technology.Data from the assay component ATG_TGFb_CIS was analyzed into 1 assay endpoint. This assay endpoint, ATG_TGFb_CIS, was analyzed with bidirectional fitting relative to DMSO as the negative control and baseline of activity. Using a type of inducible reporter, measures of mRNA for gain or loss-of-signal activity can be used to understand the reporter gene at the transcription factor-level as they relate to the gene TGFB1. Furthermore, this assay endpoint can be referred to as a primary readout, because this assay has produced multiple assay endpoints where this one serves a reporter gene function. To generalize the intended target to other relatable targets, this assay endpoint is annotated to the growth factor intended target family, where the subfamily is transforming growth factor beta.
Human liver HepG2 cells are transiently transfected with multiple reporter transcription units (MRTUs) in 6-well plates using FuGene 6 reagent (Roche; 3 ml FuGene/1 mg DNA). The MRTU constructs are regulated by a cis-regulating element (promoter). […] A major difference between the CIS and TRANS system is that in CIS activities of endogenous TFs are measured, whereas the TRANS assay evaluates changes in activities of exogenous, chimeric NR-Gal4 proteins. […] At the end of 24 hour incubation, total RNA was isolated using TriZol reagent (Invitrogen). The isolated RNA is then reverse-transcribed using oligo(dT) primer and Mo-MLV reverse transcriptase (Invitrogen) with DNAse I (Ambion) treatment for 30 min. The one-tenth of the produced cDNA was amplified by PCR using Taq DNA polymerase (Invitrogen) and two reporter sequence-specific primers. The PCR products were fluorescently labeled by primer extension with 6-arboxyfluorescein (6-FAM) 5'-labeled reporter sequence-specific primer (2 min at 95 C, 20 s at 68 C and 10 min at 72 C) and these products were digested with 5U of HpaI (New England Biolabs) for 2h at 37 C. The fragments were purified using Qiaquick PCR columns (Qiagen), analyzed on an ABI 3130xL genetic analyzer (Applied Biosystems) with peak positions identified by using a set of X-rhodamine (ROX)-labeled MapMarker1000 molecular weight standards (BioVentures). The raw capillary electrophoresis data was processed using Attagraph software (Attagene).
As to `CC(=O)[C@H]1CC[C@H]2[C@@H]3CC=C4C[C@@H](O)CC[C@]4(C)[C@H]3CC[C@]12C`, the result was inactive.

On to `C[C@H]1C[C@H]2[C@@H]3CCC4=CC(=O)C=C[C@]4(C)[C@@]3(F)[C@@H](O)C[C@]2(C)[C@@]1(O)C(=O)COP(=O)(O)O`, for which the outcome was inactive.

Turning to `CCCCCCCCCOC(C)=O`, the result was inactive.

For `CCc1ccc(C=O)cc1`, the compound was classed as inactive.

Regarding `C=CCOc1nc(OCC=C)nc(OCC=C)n1`, the result was inactive.

With `CC(C)C[C@H]1C(=O)N2CCC[C@H]2[C@]2(O)O[C@](NC(=O)[C@@H]3C=C4c5cccc6[nH]c(Br)c(c56)C[C@H]4N(C)C3)(C(C)C)C(=O)N12`, the outcome was inactive.

As to `Sc1nc(S)nc(S)n1`, the call was inactive.

Regarding `Cc1ncc([N+](=O)[O-])n1C`, the result was inactive.

Take `CC(C)CCCCCCCOC(=O)c1ccc(C(=O)OCCCCCCCC(C)C)c(C(=O)OCCCCCCCC(C)C)c1`: the call was inactive.

Turning to `CC(C)=CCC[C@H](C)CC=O`, the compound was classed as inactive.

On to `CCCCCNCCCCC`, for which the outcome was inactive.

In the case of `C=C(C)C1CCC(C)CC1O` (stereo not given), the compound was classed as inactive.

As to `CCC(=O)OCCC(C)CCC=C(C)C` (stereo not given), the result was inactive.

Consider `C=C(C)C(=O)OCc1ccccc1`, for which the outcome was inactive.

Regarding `CCO[Si](CCCS)(OCC)OCC`, the compound was called inactive.

In the case of `NC(=O)Nc1ccc(Cl)cc1`, the compound was classed as inactive.

Regarding `Cc1c(Cl)c(=O)oc2cc(O)ccc12`, the compound was classed as inactive.

Turning to `C=CC(C)(O)CCC=C(C)CCC=C(C)C` (stereo not given), the AC50 (commonly the concentration at which the activity in the assay is half-maximal) is 187 µM (active).

Consider `Clc1nc(C(Cl)(Cl)Cl)c(Cl)c(Cl)c1Cl`, for which the AC50 was 62.2 µM (active).

With `CC(C)(C)NC(N)=O`, the compound was called inactive.

Regarding `CCOC(=O)c1ccccc1OC`, the compound was called inactive.

For `CC(=O)OCc1ccc2c(c1)OCO2`, the compound was classed as inactive.

`O=C(COc1ccc(Cl)cc1)N1CCN(Cc2ccc3c(c2)OCO3)CC1`: the compound was classed as inactive.

With `O=C[C@@H](O)[C@H](O)[C@H](O)CO`, the result was inactive.

With `O=C(O)CCCCCCCC(=O)O`, the compound was called inactive.

Turning to `O=C1CCCCCCCCCCOCCCCO1`, the outcome was inactive.

As to `O=C(O)c1ccc(C(=O)O)cc1`, the outcome was inactive.

Turning to `CC1=CC(=O)NS(=O)(=O)O1`, the call was inactive.

Turning to `CC(C=O)Cc1ccc(C(C)C)cc1` (stereo not given), the result was inactive.

Consider `C=C(C)[C@@H]1CCC2=CC(=O)C[C@@H](C)[C@]2(C)C1`, for which the AC50 was 152 µM (active).

For the compound `CC(=O)OCCOC(C)=O`, the call was inactive.

With `CCCCOCCOCCOCCOCCO`, the outcome was inactive.

Take `CC(=O)OCCC(C)CC(C)(C)C` (stereo not given): the result was inactive.

Regarding `NC(=O)NC1NC(=O)NC1=O` (stereo not given), the call was inactive.

Turning to `N#Cc1ccc(CC(=NNC(=O)Nc2ccc(OC(F)(F)F)cc2)c2cccc(C(F)(F)F)c2)cc1`, the compound was classed as inactive.

`Nc1ccc(S(=O)(=O)O)c(N)c1`: the call was inactive.

For the compound `CC1(CO)CN(c2ccccc2)NC1=O` (stereo not given), the result was inactive.

Take `OCCOc1cccc(OCCO)c1`: the call was inactive.

`OCCN1CCNCC1`: the result was inactive.

On to `CCn1c2ccccc2c2cc(N)ccc21`, for which the compound was classed as inactive.

The record behind these values is PubChem BioAssay (EPA / NIEHS).
